{"source": "ChEMBL document CHEMBL3988442", "about": "“University of Dundee, Small-Polar-MMV Screening Library” (2021)", "tested_on": "Trypanosoma brucei", "assay": "Trypanosoma brucei 72 hour study", "assay_type": "functional, organism-based", "parameters": "scale not given: in the data most compounds retested in dose-response had high values", "note": "Out of some 66,000 compounds screened, about 960 (1.5%) showed an effect of 50% or more. The list comes from a sample in which strong results are over-represented; it also holds similar structures and randomly drawn compounds.", "data": [{"smiles": "CN(C)CCNC(=O)C1Cc2nc(-c3ccccc3)sc2N1CC1CC1.O=C(O)C(F)(F)F", "note": "(configuration not stated)", "values": [{"measurement": "Percent Effect", "setting": "30.3 µM, […]", "value": 23.06, "unit": "%"}]}, {"smiles": "O=C(C1CCOCC1)N1CCc2onc(COc3cccnc3)c2C1.O=C(O)C(F)(F)F", "values": [{"measurement": "Percent Effect", "setting": "30.3 µM, […]", "value": -638.1, "unit": "%"}]}, {"smiles": "COc1cc(CN(C)[C@@H]2COC[C@H]2c2ccc(F)cc2)cc(OC)c1.O=C(O)CC(O)(CC(=O)O)C(=O)O", "values": [{"measurement": "Percent Effect", "setting": "30.3 µM, […]", "value": -25.55, "unit": "%"}]}, {"smiles": "Cc1ccc(N2CC[C@H]3O[C@@H](C(=O)N4CCCO4)CC[C@H]32)nn1.O=C(O)C(F)(F)F", "values": [{"measurement": "Percent Effect", "setting": "30.3 µM, […]", "value": -45.1, "unit": "%"}]}, {"smiles": "COc1ccc(CNC(=O)Nc2cccnc2N2CCCC2)cc1", "values": [{"measurement": "Percent Effect", "setting": "30.3 µM, […]", "value": -33.31, "unit": "%"}]}, {"smiles": "COc1ccc(CNC(=O)Nc2cccnc2N2CCCC2)cc1O", "values": [{"measurement": "Percent Effect", "setting": "30 µM, 30.03 µM", "value": 51.01, "unit": "%"}]}, {"smiles": "COc1ccc(CNC(=O)Nc2cccnc2N2CCCC2)cc1OC", "values": [{"measurement": "Percent Effect", "setting": "30.3 µM, […]", "value": -31.53, "unit": "%"}]}, {"smiles": "CC1CCN(CC(=O)NC2CCN(C(C)c3ccccc3)CC2)CC1.Cl", "note": "(configuration not stated)", "values": [{"measurement": "Percent Effect", "setting": "30.3 µM, […]", "value": 21.99, "unit": "%"}]}, {"smiles": "COc1ccc(CN2CCC3(CC2)CCN(c2cnn(C)c2)C3=O)cc1.O=C(O)C(F)(F)F", "values": [{"measurement": "Percent Effect", "setting": "30 µM, 30.03 µM", "value": 29.53, "unit": "%"}]}, {"smiles": "CN(Cc1n[nH]c2c1CCCC2)c1nc(C2CC2)nc2c1CCNCC2", "values": [{"measurement": "Percent Effect", "setting": "30 µM, 30.03 µM", "value": 53.53, "unit": "%"}]}, {"smiles": "CN(Cc1n[nH]c2c1CCC2)c1nc(C2CCCC2)nc2c1CNC2", "values": [{"measurement": "Percent Effect", "setting": "30 µM, 30.03 µM", "value": -1.405, "unit": "%"}]}, {"smiles": "CN(C)c1nc2c(c(N(C)Cc3n[nH]c4c3CCCC4)n1)CCNCC2", "values": [{"measurement": "Percent Effect", "setting": "30 µM, 30.03 µM", "value": 21.59, "unit": "%"}]}, {"smiles": "O=C(C1CCCN(C2CCOCC2)C1)N1Cc2ccccc2C1", "note": "(configuration not stated)", "values": [{"measurement": "Percent Effect", "setting": "30 µM, 30.03 µM", "value": -36.54, "unit": "%"}]}, {"smiles": "CC(C)(C)C(O)CN1CCN(CC(=O)NCC(F)(F)F)CC1", "note": "(configuration not stated)", "values": [{"measurement": "Percent Effect", "setting": "30 µM, 30.03 µM", "value": -50.05, "unit": "%"}]}, {"smiles": "O=C(CN1CCC2(CCCCC2)C1)NCC(F)(F)F", "values": [{"measurement": "Percent Effect", "setting": "30.3 µM, […]", "value": 100.3, "unit": "%"}]}, {"smiles": "O=C(CN1CCSC2(CCCCC2)C1)NCC(F)(F)F", "values": [{"measurement": "Percent Effect", "setting": "30.3 µM, […]", "value": 27.46, "unit": "%"}]}, {"smiles": "CCNC(=O)[C@@H]1C[C@H](N)CN1C(=O)c1c[nH]c2ccccc12", "values": [{"measurement": "Percent Effect", "setting": "30.3 µM, […]", "value": -39.66, "unit": "%"}]}, {"smiles": "CCN(CC)C(=O)CN1CCC2(C=Cc3cc(Cl)c(C)cc3O2)CC1", "values": [{"measurement": "Percent Effect", "setting": "30.3 µM, […]", "value": 99.22, "unit": "%"}]}, {"smiles": "Cc1cc2c(cc1Cl)C=CC1(CCN(CC(=O)N3CCOCC3)CC1)O2", "values": [{"measurement": "Percent Effect", "setting": "30.3 µM, […]", "value": -3.407, "unit": "%"}]}, {"smiles": "Cc1cc2c(cc1Cl)C=CC1(CCN(CC(=O)N3CCCC3)CC1)O2", "values": [{"measurement": "Percent Effect", "setting": "30.3 µM, […]", "value": -16.81, "unit": "%"}]}, {"smiles": "CNC(=O)N1C[C@H]2C[C@H](C(=O)NCc3cccnc3)[C@@H](C1)O2.O=C(O)C(F)(F)F", "values": [{"measurement": "Percent Effect", "setting": "30 µM, 30.03 µM", "value": 41.37, "unit": "%"}]}, {"smiles": "Cc1noc(C)c1C(=O)N1CCC(c2[nH]ncc2S(C)(=O)=O)C1", "note": "(configuration not stated)", "values": [{"measurement": "Percent Effect", "setting": "30.3 µM, […]", "value": -19.64, "unit": "%"}]}, {"smiles": "CN(CC1CCOCC1)C(C(=O)O)c1cccc(F)c1F", "note": "(configuration not stated)", "values": [{"measurement": "Percent Effect", "setting": "30 µM, 30.03 µM", "value": -18.13, "unit": "%"}]}, {"smiles": "c1ccc(CCCN2CCN(c3ccc4nncn4n3)CC2)cc1", "values": [{"measurement": "Percent Effect", "setting": "10 µM", "value": -24.8, "unit": "%"}]}, {"smiles": "c1ccc(CCN2CCN(c3ccc4nncn4n3)CC2)cc1", "values": [{"measurement": "Percent Effect", "setting": "10 µM", "value": -2.806, "unit": "%"}]}, {"smiles": "FC(F)(F)COCCN1CCN(c2ccc3nncn3n2)CC1", "values": [{"measurement": "Percent Effect", "setting": "30 µM, 30.03 µM", "value": 29.6, "unit": "%"}]}, {"smiles": "Clc1ccccc1CCN1CCN(c2ccc3nncn3n2)CC1", "values": [{"measurement": "Percent Effect", "setting": "10 µM", "value": 55.98, "unit": "%"}]}, {"smiles": "c1ccc(CCN2CCN(c3ccc4nncn4n3)CC2)nc1", "values": [{"measurement": "Percent Effect", "setting": "30 µM, 30.03 µM", "value": 14.18, "unit": "%"}]}, {"smiles": "c1ccc(OCCCN2CCN(c3ccc4nncn4n3)CC2)cc1", "values": [{"measurement": "Percent Effect", "setting": "30 µM, 30.03 µM", "value": 53.47, "unit": "%"}]}, {"smiles": "COCCN1CCC2(CC1)CC(NC(=O)CN(C)C)c1ccccc1O2.O=C(O)C(F)(F)F.O=C(O)C(F)(F)F", "note": "(configuration not stated)", "values": [{"measurement": "Percent Effect", "setting": "30.3 µM, […]", "value": -3.899, "unit": "%"}]}, {"smiles": "CNC(=O)[C@H]1C[C@@H]2CN(C(=O)c3ccncc3)C[C@@H]2N1S(C)(=O)=O.O=C(O)C(F)(F)F", "values": [{"measurement": "Percent Effect", "setting": "30.3 µM, […]", "value": -12.29, "unit": "%"}]}, {"smiles": "Cc1cnc(N2CCc3cc(C(=O)O)c(N(C)C)nc3CC2)nc1.O=C(O)C(F)(F)F", "values": [{"measurement": "Percent Effect", "setting": "30.3 µM, […]", "value": -16.6, "unit": "%"}]}, {"smiles": "O=C(NCC1CCN(CCc2ccccc2)C1)c1cc(Cl)c[nH]1", "note": "(configuration not stated)", "values": [{"measurement": "Percent Effect", "setting": "30 µM, 30.03 µM", "value": -9.095, "unit": "%"}]}, {"smiles": "COC(=O)c1ccc(N2CCN(C(=O)c3ccncc3)C(C)C2)cc1", "note": "(configuration not stated)", "values": [{"measurement": "Percent Effect", "setting": "30 µM, 30.03 µM", "value": 41.83, "unit": "%"}]}, {"smiles": "COC(=O)c1ccc(N2CCN(C(=O)C3CC3)C(C)C2)cc1", "note": "(configuration not stated)", "values": [{"measurement": "Percent Effect", "setting": "30 µM, 30.03 µM", "value": -2.442, "unit": "%"}]}, {"smiles": "CCC(=O)N1CCN(c2ccc(C(=O)OC)cc2)CC1C", "note": "(configuration not stated)", "values": [{"measurement": "Percent Effect", "setting": "30 µM, 30.03 µM", "value": 6.915, "unit": "%"}]}, {"smiles": "COC(=O)c1ccc(N2CCN(C(=O)c3cc(C)no3)C(C)C2)cc1", "note": "(configuration not stated)", "values": [{"measurement": "Percent Effect", "setting": "30.3 µM, […]", "value": 29.28, "unit": "%"}]}, {"smiles": "COC(=O)c1ccc(N2CCN(C(=O)C3CCC3)C(C)C2)cc1", "note": "(configuration not stated)", "values": [{"measurement": "Percent Effect", "setting": "30 µM, 30.03 µM", "value": 50.56, "unit": "%"}]}, {"smiles": "COC(=O)c1ccc(N2CCN(C(=O)c3ccco3)C(C)C2)cc1", "note": "(configuration not stated)", "values": [{"measurement": "Percent Effect", "setting": "30.3 µM, […]", "value": 90.39, "unit": "%"}]}, {"smiles": "Cl.Nc1nc(Nc2ccccc2)cc(N2CCNCC2)n1", "values": [{"measurement": "Percent Effect", "setting": "30.3 µM, […]", "value": -11.41, "unit": "%"}, {"measurement": "Percent Effect", "setting": "10 mM, 10 mM as filed; unlikely as a test dose", "value": -70.99, "unit": "%"}]}, {"smiles": "CN1CCN(C(=O)c2cccn2C)Cc2cccnc21", "values": [{"measurement": "Percent Effect", "setting": "30.3 µM, […]", "value": -5.91, "unit": "%"}]}, {"smiles": "Cn1cccc1C(=O)N1CCN(CC2CC2)c2ncccc2C1", "values": [{"measurement": "Percent Effect", "setting": "30 µM, 30.03 µM", "value": 57.2, "unit": "%"}]}, {"smiles": "O=C(c1cccs1)N1CCN(CC2CC2)c2ncccc2C1", "values": [{"measurement": "Percent Effect", "setting": "30 µM, 30.03 µM", "value": -33.24, "unit": "%"}]}, {"smiles": "Cc1nc(C(=O)NS(=O)(=O)c2cccc(C#N)c2)cs1", "values": [{"measurement": "Percent Effect", "setting": "30.3 µM, […]", "value": 2.101, "unit": "%"}]}, {"smiles": "COCC1c2c(cnn2CC2CC2)CCN1Cc1ccc(C)o1.O=C(O)C(F)(F)F.O=C(O)C(F)(F)F", "note": "(configuration not stated)", "values": [{"measurement": "Percent Effect", "setting": "30.3 µM, […]", "value": -1.349, "unit": "%"}]}, {"smiles": "O=C(NCCc1ccn(-c2ccccc2)n1)N1CCCC(CO)C1", "note": "(configuration not stated)", "values": [{"measurement": "Percent Effect", "setting": "10 µM", "value": 104, "unit": "%"}]}, {"smiles": "O=C(NCC1CCCN(C(=O)NCCc2ccccc2)C1)c1ccco1", "note": "(configuration not stated)", "values": [{"measurement": "Percent Effect", "setting": "30.3 µM, […]", "value": 15.56, "unit": "%"}]}, {"smiles": "O=C(NCc1nn(-c2ccccc2)c2c1CCC2)N1CCCC(O)C1", "note": "(configuration not stated)", "values": [{"measurement": "Percent Effect", "setting": "10 µM", "value": -55.19, "unit": "%"}]}, {"smiles": "CCOC1CCCN(C(=O)NCCc2ccn(-c3ccccc3)n2)C1", "note": "(configuration not stated)", "values": [{"measurement": "Percent Effect", "setting": "30 µM, 30.03 µM", "value": 99.66, "unit": "%"}]}, {"smiles": "CCOC1CCCN(C(=O)c2nn(-c3ccccc3F)cc2O)C1", "note": "(configuration not stated)", "values": [{"measurement": "Percent Effect", "setting": "30.3 µM, […]", "value": -12.09, "unit": "%"}]}, {"smiles": "COc1ccccc1CNC(=O)N1CCCC(CO)C1", "note": "(configuration not stated)", "values": [{"measurement": "Percent Effect", "setting": "30 µM, 30.03 µM", "value": -45.66, "unit": "%"}]}]}
